Test results: the supplement of paper PMC10849652
Of roughly 8,800 targets only a part is listed; those with a hit were picked by preference. About 0.5% of all pairs of compound and target were hits.

How the values were obtained:
Experiment in all cases: log2 fold change, soluble protein after heating vs DMSO (PISA); higher = thermal stabilisation; K562 lysate, 10 uM; active = over 0.2 and 3.5 SD of the protein, either way, in both replicates (recomputed)
[1] = compound: C1=CC=C(C=C1)[C@H](COC2=CC3=C(C=C2)NC(=O)N3)NC(=O)C4=CC=CN(C4=O)CC5=CC(=C(C=C5)F)F
In short: (§1)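 Log-two fold change in thermal stability relative to solvent controls is reported from duplicates. For each sample, crude K562 extract from dounce-homogenised pellets in PBS pH 7.4 with 1 mM MgCl2, at 1 mg/mL protein, was treated with 10 μM compound for 30 min. Aliquots heated for 3 min across 48°C-58°C were pooled, brought to 0.5% NP-40 at 4°C and cleared at 21,000xg for 90 min. The supernatant was quantified by TMTpro 16plex LC-MS/MS with channel sums equalised.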

[2] = compound: CC1=C(SC2=C1C(=N[C@H](C3=NN=C(N32)C)CC(=O)N)C4=CC=C(C=C4)Cl)C
In short: as §1

[3] = compound: CC1=C2C(=CC=C1)N=C(N(C2=O)C3=CC=CC=C3C)CN4C=NC5=C(N=CN=C54)N
In short: as §1

[4] = compound: Cc1sc2c(c1C)C(c1ccc(Cl)cc1)=N[C@@H](CC(=O)OC(C)(C)C)c1nnc(C)n1-2
In short: as §1

[5] = compound: c1ccc([C@@H]2C[C@H]2NC2CCNCC2)cc1
In short: as §1

Measured: log2 fold change

GOLPH3 (UniProt Q9H4A6)
inactive: [1] -0.067 | [2] 0.018 | [3] 0.022 | [4] -0.089 | [5] 0.008

HMGB1 (UniProt P09429)
Sequence of UniProt P09429 (P09429 whole entry, looked up): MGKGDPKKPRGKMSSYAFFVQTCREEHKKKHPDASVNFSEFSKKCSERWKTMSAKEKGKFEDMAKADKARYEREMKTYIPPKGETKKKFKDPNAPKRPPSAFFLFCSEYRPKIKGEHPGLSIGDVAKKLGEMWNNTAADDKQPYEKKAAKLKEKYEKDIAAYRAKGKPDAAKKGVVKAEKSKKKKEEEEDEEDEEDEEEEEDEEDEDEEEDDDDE
inactive: [1] 0.053 | [2] -0.048 | [3] 0.032 | [4] 0.056 | [5] 0.115

GMDS (UniProt O60547)
Sequence of UniProt O60547 (O60547 whole entry, looked up): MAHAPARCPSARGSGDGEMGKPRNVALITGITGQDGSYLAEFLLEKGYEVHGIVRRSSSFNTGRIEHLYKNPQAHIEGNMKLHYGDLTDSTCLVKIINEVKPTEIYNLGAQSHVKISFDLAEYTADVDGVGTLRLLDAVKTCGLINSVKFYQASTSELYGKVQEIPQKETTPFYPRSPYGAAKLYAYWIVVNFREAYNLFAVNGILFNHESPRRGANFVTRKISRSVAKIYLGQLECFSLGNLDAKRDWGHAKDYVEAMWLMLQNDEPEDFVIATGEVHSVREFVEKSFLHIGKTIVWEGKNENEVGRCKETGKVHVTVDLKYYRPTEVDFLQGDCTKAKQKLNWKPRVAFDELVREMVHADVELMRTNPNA
inactive: [1] -0.003 | [2] -0.014 | [3] 0.042 | [4] 0.033 | [5] 0.005

HSP90AA4P (UniProt Q58FG1)
Sequence of UniProt Q58FG1 (Q58FG1 whole entry, looked up): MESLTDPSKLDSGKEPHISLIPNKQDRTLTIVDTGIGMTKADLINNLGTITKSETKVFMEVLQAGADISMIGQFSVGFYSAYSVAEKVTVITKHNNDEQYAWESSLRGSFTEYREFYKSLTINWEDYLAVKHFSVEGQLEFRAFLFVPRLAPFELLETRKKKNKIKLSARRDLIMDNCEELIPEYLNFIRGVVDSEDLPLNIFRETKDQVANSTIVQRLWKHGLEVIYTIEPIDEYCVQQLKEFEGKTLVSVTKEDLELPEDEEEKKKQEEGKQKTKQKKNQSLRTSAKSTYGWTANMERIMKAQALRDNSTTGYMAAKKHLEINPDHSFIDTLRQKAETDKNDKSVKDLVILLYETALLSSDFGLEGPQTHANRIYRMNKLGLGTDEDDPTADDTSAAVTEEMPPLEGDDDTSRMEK
inactive: [1] 0.012 | [2] 0.1 | [3] -0.008 | [4] -0.101 | [5] -0.308

HDAC3 (UniProt O15379)
Sequence of UniProt O15379 (O15379 whole entry, looked up): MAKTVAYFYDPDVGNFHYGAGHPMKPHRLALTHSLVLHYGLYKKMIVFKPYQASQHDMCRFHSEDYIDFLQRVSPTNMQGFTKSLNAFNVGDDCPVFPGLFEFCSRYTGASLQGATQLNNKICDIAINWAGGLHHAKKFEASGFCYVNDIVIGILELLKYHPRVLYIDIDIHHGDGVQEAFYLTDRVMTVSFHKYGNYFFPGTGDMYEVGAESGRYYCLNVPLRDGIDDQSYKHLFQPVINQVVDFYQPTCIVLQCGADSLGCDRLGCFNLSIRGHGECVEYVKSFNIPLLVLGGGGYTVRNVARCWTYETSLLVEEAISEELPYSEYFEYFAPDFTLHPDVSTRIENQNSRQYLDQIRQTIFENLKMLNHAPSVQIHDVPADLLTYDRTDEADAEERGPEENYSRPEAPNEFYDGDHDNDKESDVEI
inactive: [1] -0.035 | [2] 0.009 | [3] 0.006 | [4] 0.044 | [5] 0.014

HMGCL (UniProt P35914)
Sequence of UniProt P35914 (P35914 whole entry, looked up): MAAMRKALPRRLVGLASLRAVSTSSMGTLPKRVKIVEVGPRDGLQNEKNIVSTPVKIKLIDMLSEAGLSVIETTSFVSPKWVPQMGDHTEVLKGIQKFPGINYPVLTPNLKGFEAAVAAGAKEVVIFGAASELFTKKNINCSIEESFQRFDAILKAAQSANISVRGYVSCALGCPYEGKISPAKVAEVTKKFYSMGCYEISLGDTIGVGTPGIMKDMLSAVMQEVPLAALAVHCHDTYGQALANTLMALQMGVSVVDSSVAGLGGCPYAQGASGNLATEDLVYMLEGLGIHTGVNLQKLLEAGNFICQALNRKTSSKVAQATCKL
inactive: [1] 0.057 | [2] -0.017 | [3] 0.058 | [4] 0.046 | [5] 0.006

HNRNPD isoform 2 (UniProt Q14103)
Sequence of UniProt Q14103 (Q14103 whole entry, looked up): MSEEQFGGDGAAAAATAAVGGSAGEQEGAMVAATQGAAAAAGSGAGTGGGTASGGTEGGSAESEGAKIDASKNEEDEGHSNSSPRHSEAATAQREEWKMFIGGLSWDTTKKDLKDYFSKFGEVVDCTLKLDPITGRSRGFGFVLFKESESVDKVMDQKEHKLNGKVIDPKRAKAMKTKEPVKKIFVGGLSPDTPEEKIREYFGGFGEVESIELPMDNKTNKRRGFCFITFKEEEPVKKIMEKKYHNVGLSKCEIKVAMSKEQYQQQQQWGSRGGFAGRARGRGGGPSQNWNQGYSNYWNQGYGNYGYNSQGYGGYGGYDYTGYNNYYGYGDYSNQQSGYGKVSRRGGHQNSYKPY
inactive: [1] 0.059 | [2] -0.015 | [3] -0.01 | [4] 0.018 | [5] 0.125

HAUS8 (UniProt Q9BT25)
Sequence of UniProt Q9BT25 (Q9BT25 whole entry, looked up): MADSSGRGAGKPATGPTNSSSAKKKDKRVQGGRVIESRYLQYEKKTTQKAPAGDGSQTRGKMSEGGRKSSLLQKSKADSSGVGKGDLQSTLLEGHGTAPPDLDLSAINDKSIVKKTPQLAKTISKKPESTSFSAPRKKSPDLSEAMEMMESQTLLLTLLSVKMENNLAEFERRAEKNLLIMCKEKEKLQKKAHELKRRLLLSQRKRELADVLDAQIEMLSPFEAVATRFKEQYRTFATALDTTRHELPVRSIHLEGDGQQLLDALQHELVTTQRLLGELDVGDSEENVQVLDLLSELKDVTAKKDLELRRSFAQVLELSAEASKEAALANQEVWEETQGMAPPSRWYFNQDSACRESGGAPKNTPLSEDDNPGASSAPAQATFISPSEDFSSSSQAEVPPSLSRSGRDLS
inactive: [1] 0.016 | [2] -0.029 | [3] 0 | [4] 0.009 | [5] 0

GTF2H1 (UniProt P32780)
Sequence of UniProt P32780 (P32780 whole entry, looked up): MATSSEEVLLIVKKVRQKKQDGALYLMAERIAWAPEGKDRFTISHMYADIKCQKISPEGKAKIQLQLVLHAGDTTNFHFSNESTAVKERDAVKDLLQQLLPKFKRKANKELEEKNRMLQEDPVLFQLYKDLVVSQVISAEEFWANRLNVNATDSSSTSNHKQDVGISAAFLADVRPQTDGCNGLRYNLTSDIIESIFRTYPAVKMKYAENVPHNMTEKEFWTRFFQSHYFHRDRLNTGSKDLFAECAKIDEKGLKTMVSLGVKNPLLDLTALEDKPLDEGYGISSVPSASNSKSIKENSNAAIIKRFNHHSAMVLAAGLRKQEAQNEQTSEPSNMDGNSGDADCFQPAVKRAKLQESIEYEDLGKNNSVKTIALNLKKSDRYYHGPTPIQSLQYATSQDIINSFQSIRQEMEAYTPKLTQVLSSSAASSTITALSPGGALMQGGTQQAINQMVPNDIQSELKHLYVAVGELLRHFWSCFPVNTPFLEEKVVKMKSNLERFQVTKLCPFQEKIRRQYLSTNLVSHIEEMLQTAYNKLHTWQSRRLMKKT
inactive: [1] 0.006 | [2] -0.035 | [3] 0.089 | [4] 0.025 | [5] 0.006

GSTM2 (UniProt P28161)
Sequence of UniProt P28161 (P28161 whole entry, looked up): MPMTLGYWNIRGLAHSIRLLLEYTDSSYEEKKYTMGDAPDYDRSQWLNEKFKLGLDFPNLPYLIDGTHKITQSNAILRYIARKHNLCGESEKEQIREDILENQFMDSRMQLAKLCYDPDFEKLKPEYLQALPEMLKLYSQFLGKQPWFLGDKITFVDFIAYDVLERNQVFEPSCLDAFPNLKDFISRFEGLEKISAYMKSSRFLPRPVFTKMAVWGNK
inactive: [1] -0.007 | [2] 0.03 | [3] -0.048 | [4] -0.037 | [5] 0.051

IRAK4 (UniProt Q9NWZ3)
inactive: [1] -0.02 | [2] -0.014 | [3] 0.022 | [4] -0.08 | [5] -0.024

KDM6A (UniProt O15550)
Sequence of UniProt O15550 (O15550 whole entry, looked up): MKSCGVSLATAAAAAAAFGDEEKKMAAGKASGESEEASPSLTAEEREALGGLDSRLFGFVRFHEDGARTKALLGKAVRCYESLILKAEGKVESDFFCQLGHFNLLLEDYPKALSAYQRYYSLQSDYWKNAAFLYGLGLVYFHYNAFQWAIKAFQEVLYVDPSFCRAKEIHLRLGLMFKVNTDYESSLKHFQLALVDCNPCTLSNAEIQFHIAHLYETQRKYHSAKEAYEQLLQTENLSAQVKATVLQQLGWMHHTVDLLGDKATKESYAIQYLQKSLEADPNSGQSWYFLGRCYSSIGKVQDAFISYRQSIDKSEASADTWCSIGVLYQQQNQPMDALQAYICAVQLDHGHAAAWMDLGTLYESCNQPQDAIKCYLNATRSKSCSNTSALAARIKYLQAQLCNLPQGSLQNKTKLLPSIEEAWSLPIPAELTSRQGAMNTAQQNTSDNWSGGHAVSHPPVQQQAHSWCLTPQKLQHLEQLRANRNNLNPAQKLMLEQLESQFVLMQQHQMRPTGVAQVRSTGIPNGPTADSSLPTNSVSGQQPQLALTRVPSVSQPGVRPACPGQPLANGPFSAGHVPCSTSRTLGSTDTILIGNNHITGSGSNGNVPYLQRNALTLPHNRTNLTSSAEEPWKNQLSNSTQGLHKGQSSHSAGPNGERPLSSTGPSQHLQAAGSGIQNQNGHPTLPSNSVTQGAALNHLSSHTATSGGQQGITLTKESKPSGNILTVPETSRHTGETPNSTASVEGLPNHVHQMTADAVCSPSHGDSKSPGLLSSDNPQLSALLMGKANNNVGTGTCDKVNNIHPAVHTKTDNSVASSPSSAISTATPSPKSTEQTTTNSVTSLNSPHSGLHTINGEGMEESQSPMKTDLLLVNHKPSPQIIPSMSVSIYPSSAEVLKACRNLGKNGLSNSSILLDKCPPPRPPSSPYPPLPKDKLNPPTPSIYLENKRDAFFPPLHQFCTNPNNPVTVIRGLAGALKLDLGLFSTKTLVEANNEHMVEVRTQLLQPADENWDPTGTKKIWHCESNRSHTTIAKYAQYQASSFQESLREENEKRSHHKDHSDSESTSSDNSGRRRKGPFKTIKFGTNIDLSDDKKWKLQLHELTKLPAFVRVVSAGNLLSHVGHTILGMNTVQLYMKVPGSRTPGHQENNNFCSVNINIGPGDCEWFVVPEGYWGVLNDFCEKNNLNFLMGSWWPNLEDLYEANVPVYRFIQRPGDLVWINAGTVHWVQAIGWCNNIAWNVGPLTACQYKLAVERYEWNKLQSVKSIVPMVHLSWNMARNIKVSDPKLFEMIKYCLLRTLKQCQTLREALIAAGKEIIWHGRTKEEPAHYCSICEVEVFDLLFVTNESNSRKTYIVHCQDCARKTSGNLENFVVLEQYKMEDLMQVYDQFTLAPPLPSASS
inactive: [1] -0.024 | [2] -0.019 | [3] 0.049 | [4] -0.03 | [5] 0.008

GSTZ1 (UniProt G3V4T6)
inactive: [1] 0.035 | [2] 0.002 | [3] -0.036 | [4] 0.062 | [5] -0.042
